# The whole screen tested about 5,700 compounds, of which about 85 (1%) were called active. Rule as the data show it: active = p53-positive nuclei above about 36% (passing the limit was not always enough); inactive = the rest. The sample as a whole holds a higher share of actives than the screen did.
# Experiments:
# [1] = nuclear p53 accumulation, HPV+ cells – imaging, p53-positive nuclei imaging, 24 h, 48 h (AID 1508601); settings: 24/48 h
# [2] = biological target: Cellular tumor antigen p53 (Homo sapiens) (UniProt P04637); assay: as above; settings: 24/48 h, stronger effect = higher value
# Sequence of Cellular tumor antigen p53 (Homo sapiens) (P04637 whole entry, looked up): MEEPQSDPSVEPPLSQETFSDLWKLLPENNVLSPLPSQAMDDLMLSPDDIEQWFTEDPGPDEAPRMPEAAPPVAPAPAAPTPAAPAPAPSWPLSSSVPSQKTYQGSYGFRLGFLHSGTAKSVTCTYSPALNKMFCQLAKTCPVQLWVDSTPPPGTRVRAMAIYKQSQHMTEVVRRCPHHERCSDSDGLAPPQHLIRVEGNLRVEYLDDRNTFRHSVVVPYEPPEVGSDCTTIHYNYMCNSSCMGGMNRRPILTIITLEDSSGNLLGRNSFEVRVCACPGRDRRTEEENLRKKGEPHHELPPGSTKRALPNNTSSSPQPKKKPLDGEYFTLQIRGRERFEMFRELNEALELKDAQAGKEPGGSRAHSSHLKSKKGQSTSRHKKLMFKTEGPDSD
# [3] = measured here: cell number at 24 h, Library stock concentration: 80 uM
# [4] = measured here: cell number at 24 h, Library stock concentration: 400 uM
# [5] = measured here: cell number at 24 h, Library stock concentration: 2 mM
# [6] = measured here: cell number at 24 h, Library stock concentration: 3.33 mM
# [7] = measured here: cell number at 24 h, Library stock concentration: 10 mM
# [8] = measured here: cell number at 24 h, concentration not given here
# [9] = measured here: cell number at 48 h, Library stock concentration: 80 uM
# [10] = measured here: cell number at 48 h, Library stock concentration: 400 uM
# [11] = measured here: cell number at 48 h, Library stock concentration: 2 mM
# [12] = measured here: cell number at 48 h, Library stock concentration: 3.33 mM
# [13] = measured here: cell number at 48 h, Library stock concentration: 10 mM
# [14] = measured here: cell number at 48 h, concentration not given here
# [15] = Library stock concentration: 80 uM
# [16] = Library stock concentration: 400 uM
# [17] = Library stock concentration: 2 mM
# [18] = Library stock concentration: 3.33 mM
# [19] = Library stock concentration: 10 mM
# [20] = measured here: p53 positive nuclei at 24 h, Library stock concentration: 80 uM
# [21] = measured here: p53 positive nuclei at 24 h, Library stock concentration: 400 uM
# [22] = measured here: p53 positive nuclei at 24 h, Library stock concentration: 2 mM
# [23] = measured here: p53 positive nuclei at 24 h, Library stock concentration: 3.33 mM
# [24] = measured here: p53 positive nuclei at 24 h, Library stock concentration: 10 mM
# [25] = measured here: p53 positive nuclei at 24 h, concentration not given here
smiles,measurement,setting,value
COc1cc(C(=O)NS(=O)(=O)c2ccccc2C)ccc1Cc1cn(C)c2ccc(NC(=O)OC3CCCC3)cc12,"nuclei count, normalised",[1]; [3],110%
same,"nuclei count, normalised",[1]; [4],108%
same,"nuclei count, normalised",[1]; [5],113%
same,"nuclei count, normalised",[1]; [6],103%
same,"nuclei count, normalised",[1]; [7],105%
same,"nuclei count, normalised",[1]; [8],89.5%
same,"nuclei count, normalised",[1]; [9],113%
same,"nuclei count, normalised",[1]; [10],108%
same,"nuclei count, normalised",[1]; [11],111%
same,"nuclei count, normalised",[1]; [12],108%
same,"nuclei count, normalised",[1]; [13],105%
same,"nuclei count, normalised",[1]; [14],92.4%
same,"p53-positive nuclei, normalised",[2]; [15],-0.138% (inactive)
same,"p53-positive nuclei, normalised",[2]; [16],0.119% (inactive)
same,"p53-positive nuclei, normalised",[2]; [17],-0.133% (inactive)
same,"p53-positive nuclei, normalised",[2]; [18],-0.0165% (inactive)
same,"p53-positive nuclei, normalised",[2]; [19],0.0919% (inactive)
same,"p53-positive nuclei, normalised",[2]; concentration not given here,-0.151% (inactive)
same,"p53-positive nuclei, normalised",[2]; [20],-0.0129%
same,"p53-positive nuclei, normalised",[2]; [21],-0.0637%
same,"p53-positive nuclei, normalised",[2]; [22],0.0356%
same,"p53-positive nuclei, normalised",[2]; [23],-0.167%
same,"p53-positive nuclei, normalised",[2]; [24],0.0472%
same,"p53-positive nuclei, normalised",[2]; [25],0.0267%
CCCCC/C=C\C/C=C\CCCC/C=C\CCCC(=O)O,"nuclei count, normalised",[1]; [8],97.6%
same,"nuclei count, normalised",[1]; [14],96%
same,"p53-positive nuclei, normalised",[2]; concentration not given here,-0.0366% (inactive)
same,"p53-positive nuclei, normalised",[2]; [25],0.0071%
Cc1ccc(B(O)O)cc1,"nuclei count, normalised","[1]; measured here: cell number at 24 h, Library stock concentration: 46 uM",105%
same,"nuclei count, normalised","[1]; measured here: cell number at 24 h, Library stock concentration: 278 uM",101%
same,"nuclei count, normalised","[1]; measured here: cell number at 24 h, Library stock concentration: 1.67 mM",110%
same,"nuclei count, normalised",[1]; [7],110%
same,"nuclei count, normalised","[1]; measured here: cell number at 48 h, Library stock concentration: 46 uM",109%
same,"nuclei count, normalised","[1]; measured here: cell number at 48 h, Library stock concentration: 278 uM",102%
same,"nuclei count, normalised","[1]; measured here: cell number at 48 h, Library stock concentration: 1.67 mM",112%
same,"nuclei count, normalised",[1]; [13],112%
same,"p53-positive nuclei, normalised",[2]; Library stock concentration: 46 uM,-0.0277% (inactive)
same,"p53-positive nuclei, normalised",[2]; Library stock concentration: 278 uM,-0.207% (inactive)
same,"p53-positive nuclei, normalised",[2]; Library stock concentration: 1.67 mM,-0.181% (inactive)
same,"p53-positive nuclei, normalised",[2]; [19],-0.0402% (inactive)
same,"p53-positive nuclei, normalised","[2]; measured here: p53 positive nuclei at 24 h, Library stock concentration: 46 uM",-0.0986%
same,"p53-positive nuclei, normalised","[2]; measured here: p53 positive nuclei at 24 h, Library stock concentration: 278 uM",-0.148%
same,"p53-positive nuclei, normalised","[2]; measured here: p53 positive nuclei at 24 h, Library stock concentration: 1.67 mM",-0.218%
same,"p53-positive nuclei, normalised",[2]; [24],-0.0984%
COc1ccc(CNc2nc(N3CCCC3CO)ncc2C(=O)NCc2ncccn2)cc1Cl (configuration not stated),"nuclei count, normalised",[1]; [6],112%
same,"nuclei count, normalised",[1]; [12],104%
same,"p53-positive nuclei, normalised",[2]; [18],-0.102% (inactive)
same,"p53-positive nuclei, normalised",[2]; [23],-0.198%
COc1cccc2c(C)cc(N3CCC[C@H]3CO)nc12,"nuclei count, normalised",[1]; [8],96.3%
same,"nuclei count, normalised",[1]; [14],98.1%
same,"p53-positive nuclei, normalised",[2]; concentration not given here,-0.0398% (inactive)
same,"p53-positive nuclei, normalised",[2]; [25],0.0977%
CCc1cnn2c(NCc3ccc[n+]([O-])c3)cc(N3CCCCC3CCO)nc12 (configuration not stated),"nuclei count, normalised",[1]; [3],30.2%
same,"nuclei count, normalised",[1]; [4],27.8%
same,"nuclei count, normalised",[1]; [5],24.5%
same,"nuclei count, normalised",[1]; [6],27.3%
same,"nuclei count, normalised",[1]; [7],30.5%
same,"nuclei count, normalised",[1]; [9],20.4%
same,"nuclei count, normalised",[1]; [10],19.3%
same,"nuclei count, normalised",[1]; [11],16.3%
same,"nuclei count, normalised",[1]; [12],18.9%
same,"nuclei count, normalised",[1]; [13],20.6%
same,"p53-positive nuclei, normalised",[2]; [15],51.1% (active)
same,"p53-positive nuclei, normalised",[2]; [16],35% (inactive)
same,"p53-positive nuclei, normalised",[2]; [17],42% (inactive)
same,"p53-positive nuclei, normalised",[2]; [18],36.1% (inactive)
same,"p53-positive nuclei, normalised",[2]; [19],26.7% (inactive)
same,"p53-positive nuclei, normalised",[2]; [20],9.51%
same,"p53-positive nuclei, normalised",[2]; [21],6.74%
same,"p53-positive nuclei, normalised",[2]; [22],7.45%
same,"p53-positive nuclei, normalised",[2]; [23],8.9%
same,"p53-positive nuclei, normalised",[2]; [24],2.01%
CCCCCCCCCCCCCC=CC(O)C(CO)N(C)C (configuration not stated),"nuclei count, normalised","[1]; measured here: cell number at 24 h, Library stock concentration: 500 nM",120%
same,"nuclei count, normalised","[1]; measured here: cell number at 24 h, Library stock concentration: 1.5 uM",110%
same,"nuclei count, normalised","[1]; measured here: cell number at 24 h, Library stock concentration: 4.6 uM",117%
same,"nuclei count, normalised","[1]; measured here: cell number at 24 h, Library stock concentration: 13.7 uM",108%
same,"nuclei count, normalised","[1]; measured here: cell number at 24 h, Library stock concentration: 41 uM",110%
same,"nuclei count, normalised","[1]; measured here: cell number at 24 h, Library stock concentration: 123 uM",122%
same,"nuclei count, normalised","[1]; measured here: cell number at 24 h, Library stock concentration: 370 uM",122%
same,"nuclei count, normalised","[1]; measured here: cell number at 24 h, Library stock concentration: 1.111 mM",118%
same,"nuclei count, normalised","[1]; measured here: cell number at 24 h, Library stock concentration: 3.333 mM",102%
same,"nuclei count, normalised",[1]; [7],35.8%
same,"nuclei count, normalised","[1]; measured here: cell number at 48 h, Library stock concentration: 500 nM",115%
same,"nuclei count, normalised","[1]; measured here: cell number at 48 h, Library stock concentration: 1.5 uM",109%
same,"nuclei count, normalised","[1]; measured here: cell number at 48 h, Library stock concentration: 4.6 uM",107%
same,"nuclei count, normalised","[1]; measured here: cell number at 48 h, Library stock concentration: 13.7 uM",107%
same,"nuclei count, normalised","[1]; measured here: cell number at 48 h, Library stock concentration: 41 uM",110%
same,"nuclei count, normalised","[1]; measured here: cell number at 48 h, Library stock concentration: 123 uM",114%
same,"nuclei count, normalised","[1]; measured here: cell number at 48 h, Library stock concentration: 370 uM",116%
same,"nuclei count, normalised","[1]; measured here: cell number at 48 h, Library stock concentration: 1.111 mM",112%
same,"nuclei count, normalised","[1]; measured here: cell number at 48 h, Library stock concentration: 3.333 mM",109%
same,"nuclei count, normalised",[1]; [13],22.2%
same,"p53-positive nuclei, normalised",[2]; Library stock concentration: 500 nM,-0.17% (inactive)
same,"p53-positive nuclei, normalised",[2]; Library stock concentration: 1.5 uM,-0.126% (inactive)
same,"p53-positive nuclei, normalised",[2]; Library stock concentration: 4.6 uM,-0.0366% (inactive)
same,"p53-positive nuclei, normalised",[2]; Library stock concentration: 13.7 uM,-0.121% (inactive)
same,"p53-positive nuclei, normalised",[2]; Library stock concentration: 41 uM,-0.00454% (inactive)
same,"p53-positive nuclei, normalised",[2]; Library stock concentration: 123 uM,-0.0524% (inactive)
same,"p53-positive nuclei, normalised",[2]; Library stock concentration: 370 uM,0.0673% (inactive)
same,"p53-positive nuclei, normalised",[2]; Library stock concentration: 1.111 mM,-0.00344% (inactive)
same,"p53-positive nuclei, normalised",[2]; Library stock concentration: 3.333 mM,-0.0281% (inactive)
same,"p53-positive nuclei, normalised",[2]; [19],3.77% (inactive)
same,"p53-positive nuclei, normalised","[2]; measured here: p53 positive nuclei at 24 h, Library stock concentration: 500 nM",-0.148%
same,"p53-positive nuclei, normalised","[2]; measured here: p53 positive nuclei at 24 h, Library stock concentration: 1.5 uM",-0.148%
same,"p53-positive nuclei, normalised","[2]; measured here: p53 positive nuclei at 24 h, Library stock concentration: 4.6 uM",-0.148%
same,"p53-positive nuclei, normalised","[2]; measured here: p53 positive nuclei at 24 h, Library stock concentration: 13.7 uM",-0.019%
same,"p53-positive nuclei, normalised","[2]; measured here: p53 positive nuclei at 24 h, Library stock concentration: 41 uM",-0.0213%
same,"p53-positive nuclei, normalised","[2]; measured here: p53 positive nuclei at 24 h, Library stock concentration: 123 uM",-0.148%
same,"p53-positive nuclei, normalised","[2]; measured here: p53 positive nuclei at 24 h, Library stock concentration: 370 uM",-0.0899%
same,"p53-positive nuclei, normalised","[2]; measured here: p53 positive nuclei at 24 h, Library stock concentration: 1.111 mM",-0.0918%
same,"p53-positive nuclei, normalised","[2]; measured here: p53 positive nuclei at 24 h, Library stock concentration: 3.333 mM",-0.0113%
same,"p53-positive nuclei, normalised",[2]; [24],3.53%

# Source: PubChem BioAssay AID1508601 (ICCB-Longwood Screening Facility, Harvard Medical School, 2020)
